Values without a mark were called inactive. Activity calls are given as the source filed them. The call rests on the fitted dose curve; in most records, active means well fitted curve in the direction sought with a large enough effect in the repeat runs; inconclusive means weak or mixed curves; inactive means flat fitted curve, though single readings scatter.
On the % scale 0 is the no-effect control and ±100 the full control effect.

This test is described as follows: qHTS assay to test for compound auto fluorescence at 590 nm (red) in HEK293 cells (AID 720679). Conditions: red autofluorescence 540/590 nm; series mostly up to 91.3 µM. The source says:
National Center for Advancing Translational Sciences [NCATS]
NIH Chemical Genomics Center [NCGC]
U.S. Environmental Protection Agency [EPA]
National Institutes of Environmental Health Sciences [NIEHS]
National Toxicology Program [NTP]
U.S. Food and Drug Administration [FDA]
Compound auto fluorescence often interferes with screening of the compound library against various biological targets and signaling pathways. Some of these compounds may have fluorophoric properties. Such properties may interfere with the assay outputs resulting in false positives and/or negatives. To decrease such complications and ensure the compound activities are relevant in terms of biological response, the Tox21 10K compound library was screened for auto fluorescence.
From the fluorophores used as reporter signals in our screening assays, the auto fluorescence equivalencies of compounds against three fluorophores have been evaluated: Triamterene, Fluorescein and Rose Bengal sodium for blue, green and red fluorescence, respectively. The fluorescence intensities were measured using Excitation/Emission wavelengths at 405/460nm, 485/535nm and 540/590nm for blue, green and red labels, respectively. This assay includes the red fluorescence data.
Tox21 Assay Protocol Summary:
2,000 HEK293 cells in 5 uL of culture medium containing 10% dialyzed FBS per well were dispensed into black wall/clear bottom 1536-well plates using a Multidrop Combi Dispenser (Thermo Scientific). The assay plates were incubated for 4-5 hr at 37C to allow cell attachment to the well bottom, followed by the transfer of 23 nL compound or DMSO vehicle by a pintool work station (Kalypsys, San Diego, CA). After the assay plates were incubated overnight at 37C and 5% CO2, fluorescence intensities in the assay plates were measured by an Envision (PerkinElmer, Shelton, CT) plate reader using three labels for measuring blue, green and red fluorescence at […] 460, 535 and 590nm respectively.
As to `CCCCCN(CCCCC)C(=O)C(CCC(=O)O)NC(=O)c1ccc(Cl)c(Cl)c1` (stereo not given), the molecule was called inactive. The same measure, in the same setting: to `O=C(O)Cc1cc(I)c(Oc2cc(I)c(O)c(I)c2)c(I)c1` belongs “inactive”; to `CSc1ccc(C=O)cc1`, “inactive”; to `CCCCCCCCCCCCCCCCCC(=O)OCCCCCCCCCCCCCC(C)C`, “inactive”. For `Nc1[nH]c(=O)ncc1F`, the fluorescence, % of fluorescent control was 0.0902% [at 18.6 µM].

As to `CCCC(=O)O[C@]1(C(=O)CCl)[C@@H](C)C[C@H]2[C@@H]3CCC4=CC(=O)C=C[C@]4(C)[C@@]3(F)C(=O)C[C@@]21C`, the outcome was inactive.

As to `O=C1C(CCS(=O)c2ccccc2)C(=O)N(c2ccccc2)N1c1ccccc1` (stereo not given), the fluorescence, % of fluorescent control is 0.179% [at 18.6 µM]. With `CCCCCCCCCCCCCCC`, the result was inactive. Take `CC(C)COC(=O)C(C)C`: the result was inactive. On the same count and under the same terms, to `CC/C=C\CCCCO` belongs “inactive”; to `OC1OC[C@@H](O)[C@H](O)[C@H]1O` (stereo not given in full), “inactive”; to `N#CC1(O)CCCCC1`, “inactive”. On to `Cn1cnc2c(=O)[nH]c(N)nc21`, for which the call was inactive. With `C=C(C)C(=O)NCCCN(C)C`, the result was inactive. The same measure, in the same setting: then `COC(=O)CCCC(=O)O`, with “inactive”; and `O=C1OC(=O)c2cc([N+](=O)[O-])ccc21`, with “inactive”. `COc1nc(C)nc(N)n1`: the outcome was inactive.

For `Nc1cc(N)cc(C(=O)O)c1`, the call was inactive. On the same count and under the same terms, then `CC(C)(C)C(=O)/C=C/c1ccc(Cl)cc1`, with “inactive”; and `Cc1ccc(N)cc1[N+](=O)[O-]`, with “inactive”.

As to `Nc1nc2c(ncn2CCC(CO)CO)c(=O)[nH]1`, the result was inactive. The same measure, in the same setting: to `C=CCn1c(=O)n([C@@H]2O[C@H](CO)[C@@H](O)[C@H]2O)c2nc(N)[nH]c(=O)c21` belongs “inactive”. For `C#CC(O)C(CC)CCCC` (stereo not given), the molecule was classed as inactive.

On to `CCCCCC[C@@H](CCC)C(=O)O`, for which the outcome was inactive. For the molecule `NS(=O)(=O)c1cc2c(cc1Cl)NC(CSCc1ccccc1)=NS2(=O)=O`, the fluorescence, % of fluorescent control is -0.0194% [at 18.6 µM]. As to `OC[C@H]1O[C@@H]2O[C@H]3[C@H](O)[C@@H](O)[C@@H](O[C@H]4[C@H](O)[C@@H](O)[C@@H](O[C@H]5[C@H](O)[C@@H](O)[C@@H](O[C@H]6[C@H](O)[C@@H](O)[C@@H](O[C@H]7[C@H](O)[C@@H](O)[C@@H](O[C@H]8[C@H](O)[C@@H](O)[C@@H](O[C@H]9[C@H](O)[C@@H](O)[C@@H](O[C@H]1[C@H](O)[C@H]2O)O[C@@H]9CO)O[C@@H]8CO)O[C@@H]7CO)O[C@@H]6CO)O[C@@H]5CO)O[C@@H]4CO)O[C@@H]3CO`, the result was inactive. As for `Cc1c(C)n(CCN(C)C)c2ccc(C(=O)OCCN(C)C)cc12`, the molecule was classed as inactive. Regarding `O=C(O)/C=C/c1ccc(Cn2ccnc2)cc1`, the fluorescence, % of fluorescent control is -0.336% [at 18.6 µM].

Regarding `CCCCCOC(=O)Nc1nc(=O)n([C@@H]2O[C@H](C)[C@@H](O)[C@H]2O)cc1F`, the molecule was classed as inactive.

For the molecule `NC(=O)c1ncn([C@@H]2O[C@H](CO)[C@@H](O)[C@H]2O)c1N`, the call was inactive.

Regarding `Nc1nc(F)nc2c1ncn2[C@@H]1O[C@H](CO)[C@@H](O)[C@@H]1O`, the result was inactive. As to `NC(N)=NS(=O)(=O)c1ccc(N)cc1`, the fluorescence, % of fluorescent control was 0.29% [at 18.6 µM]. Take `Cc1ccc(Nc2ccc(O)c3c2C(=O)c2ccccc2C3=O)cc1`: the outcome was inactive.

Turning to `NC(=O)Nc1nc2ccccc2[nH]1`, the result was inactive. As for `CCCCCCC(CCCCCCCCCCC(=O)OCC(COC(C)=O)OC(C)=O)OC(C)=O` (stereo not given), the molecule was classed as inactive.

Regarding `C=CC(=O)N1CCOCC1`, the molecule was called inactive. On to `CCN1CCCC(OC(=O)C(c2ccccc2)c2ccccc2)C1` (stereo not given), for which the fluorescence, % of fluorescent control is -0.0352% [at 18.6 µM].

As to `COC(=O)C1=C(C)NC(C)=C(C(=O)OCC(C)=O)C1c1ccccc1[N+](=O)[O-]` (stereo not given), the outcome was inactive.

Take `N[C@@H](CS)C(=O)O`: the outcome was inactive. On the same count and under the same terms, to `CC(=O)c1ccc(C)cc1` belongs “inactive”.

The values above are taken from PubChem BioAssay (Tox21).
